SNCA expr inh = inhibitors of alpha-synuclein (SNCA) gene expression; HEK-293 SNCA-luciferase knock-in, luminescence, 24 h; Potency, µM (top dose mostly 57.2 µM), for inactives: top-dose activity change, negative = inhibition, hits mostly inhibitors; hit rate 0.17% among 140,000; AID 1671194;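 further: potency means the concentration at half of the fitted maximal effect; plate controls were DMSO cells for no effect and cell-free wells for full effect; nearly all actives have a fitted effect of over 45% in size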
KDM5B inh = blocks human KDM5B histone demethylase activity | Q9UGL1 | KDM5B demethylase, FDH-coupled NADH fluorescence (FDH is formaldehyde dehydrogenase) | Potency, µM (series often up to 57.7 µM), actives largely listed as inhibitors | hit rate 2.6% among 220,000; further: potency means the concentration at half of the fitted maximal effect; 0% is about no effect; nearly all actives have a fitted effect of over 70% in size
Target sequence (Q9UGL1 whole entry, looked up): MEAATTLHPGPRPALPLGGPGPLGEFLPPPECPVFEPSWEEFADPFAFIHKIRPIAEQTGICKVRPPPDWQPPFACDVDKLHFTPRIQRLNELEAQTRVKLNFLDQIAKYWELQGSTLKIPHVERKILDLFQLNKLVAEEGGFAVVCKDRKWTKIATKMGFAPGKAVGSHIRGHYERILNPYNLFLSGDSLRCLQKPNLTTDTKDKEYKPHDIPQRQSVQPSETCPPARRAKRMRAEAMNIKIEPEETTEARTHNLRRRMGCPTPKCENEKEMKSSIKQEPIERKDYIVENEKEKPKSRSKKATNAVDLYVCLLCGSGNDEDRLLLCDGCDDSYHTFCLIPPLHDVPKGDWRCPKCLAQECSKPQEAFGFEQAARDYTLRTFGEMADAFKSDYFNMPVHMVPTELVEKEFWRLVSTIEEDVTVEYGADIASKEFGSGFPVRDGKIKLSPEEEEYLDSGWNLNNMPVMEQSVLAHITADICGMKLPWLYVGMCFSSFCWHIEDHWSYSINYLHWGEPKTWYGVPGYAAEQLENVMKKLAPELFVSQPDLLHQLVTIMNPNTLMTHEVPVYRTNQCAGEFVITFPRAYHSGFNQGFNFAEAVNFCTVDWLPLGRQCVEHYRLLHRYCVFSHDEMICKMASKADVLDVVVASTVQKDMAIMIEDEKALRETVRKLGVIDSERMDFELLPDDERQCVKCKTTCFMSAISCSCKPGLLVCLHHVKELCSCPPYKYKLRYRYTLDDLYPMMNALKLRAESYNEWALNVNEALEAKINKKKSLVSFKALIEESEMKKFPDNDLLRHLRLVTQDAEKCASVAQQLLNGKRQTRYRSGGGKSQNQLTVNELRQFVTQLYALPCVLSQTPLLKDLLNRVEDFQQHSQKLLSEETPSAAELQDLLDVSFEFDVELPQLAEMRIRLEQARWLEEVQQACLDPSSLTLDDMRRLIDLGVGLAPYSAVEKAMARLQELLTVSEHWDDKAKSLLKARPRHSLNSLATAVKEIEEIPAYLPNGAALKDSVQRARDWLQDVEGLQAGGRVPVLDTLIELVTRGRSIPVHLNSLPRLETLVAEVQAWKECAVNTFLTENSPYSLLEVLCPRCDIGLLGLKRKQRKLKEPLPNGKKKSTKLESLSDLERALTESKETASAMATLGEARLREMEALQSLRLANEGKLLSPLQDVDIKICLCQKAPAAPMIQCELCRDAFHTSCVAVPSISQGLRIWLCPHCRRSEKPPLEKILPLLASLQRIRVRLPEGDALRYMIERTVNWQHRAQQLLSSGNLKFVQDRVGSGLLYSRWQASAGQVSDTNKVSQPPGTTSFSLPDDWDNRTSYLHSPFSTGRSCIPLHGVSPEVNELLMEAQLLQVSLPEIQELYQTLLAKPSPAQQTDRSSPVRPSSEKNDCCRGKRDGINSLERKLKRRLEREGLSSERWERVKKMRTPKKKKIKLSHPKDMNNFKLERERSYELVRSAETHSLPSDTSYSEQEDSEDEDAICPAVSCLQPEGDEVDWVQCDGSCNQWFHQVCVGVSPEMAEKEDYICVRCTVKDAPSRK
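qHTS format, multiple compound concentrations. Buffer 50 mM HEPES pH 7.5/0.01% Tween-20; 200 nM KDM5BΔAP final; 10 min compound preincubation; substrate-mix levels 12.5 µM peptide, 25 µM α-KG, 0.25 mM NAD⁺; 30 min RT; ΔRFU.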
HEK293 viab = reduces viability of HEK-293 SNCA reporter cells; HEK-293-SNCA-luc viability, GF-AFC fluorescence, 24 h; Potency, µM (series often up to 57.1 µM), for the others: top-dose activity change, negative = cytotoxicity, usual class: cytotoxic; hit rate 0.12% among 150,000; AID 1671193;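 further: potency means the concentration at half of the fitted maximal effect; 0% = DMSO-treated cells and -100% = medium-only wells without cells; nearly all actives have a fitted effect of over 30% in size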
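HEK-293-SNCA-luc cells (1500/well) plated 24 h, then exposed 24 h to a dilution series; GF-AFC added 30 min at 37C, fluorescence 405/540 nm; normalised to medium-only and DMSO wells, Hill fit.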
IP6K1 inh = IP6K1 kinase inhibition; Q92551; IP6K1 kinase, ADP-Glo luminescence, 2 h; hits give low values; activity change, % (series mostly up to about 58 µM); hit rate 0.81% among 140,000; AID 1645851; in the data active means activity change below about -25%; further: on the % scale 0 is the no-effect control and ±100 the full control effect
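ADP-Glo luminescence measures ADP made by human IP6K1 during a 2 h RT reaction with ATP/IP6 (mix at 1.3 mM/130 uM); top library doses 57.5 and 19.1 uM final.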
Active calls of the source: *; i = inactive; u = inconclusive; x = not tested or not shown; [ ] = remark or other dose. Hits are enriched below; roughly 2.8% of the tested compounds scored in any of these assays. Unless noted, the call rests on the fitted dose curve; in most records, active means well fitted curve in the direction sought with a large enough effect; inconclusive means small, poorly fitted or top-dose-only effect, or another doubt; inactive means no such curve, though single readings can be large; an effect the other way counts as inactive or inconclusive.

SMILES	SNCA expr inh	KDM5B inh	HEK293 viab	IP6K1 inh
NC(=O)Cn1ccc2cc(OCC3CCN(c4cc(NC5CC5)ncn4)CC3)cnc21	-27%[87.6 µM]	40µM*	-20%[87.6 µM]	-11
Cn1ccnc1-c1ccc(N2CCC(C(O)Cc3ccccc3)CC2)nn1 (configuration not stated)	-34%	28µM*	-13%	5
COc1ccc(CN(C)CC2CCN(CCc3ccc(F)cc3)CC2)cc1Cn1cccn1	u	i	-8%	13
Oc1ccccc1CN1CCNc2cnc(OCc3cccnc3)cc2C1	-35%[87.6 µM]	u	-1%[87.6 µM]	-16
Cc1cc(C)c(CNC(=O)c2cc(-c3ccccc3C)cc3c2OCCN3C(C)C)c(=O)[nH]1	u	32µM*	-18%	-9
COc1ccc(C(=O)Nc2nnc(SCc3cc(=O)c4cccc(F)c4[nH]3)s2)cc1	16%	u	u	-7
COc1ccc(Nc2cc3c(cn2)CN(Cc2ccncc2)CCN3)cn1	-23%[87.6 µM]	i	-11%[87.6 µM]	-9
COc1ccc2nc([C@H]3CCN(C(C)C)C3)[nH]c2c1	6%[87.6 µM]	32µM*	-5%[87.6 µM]	-12
O=C(NCc1ccc(F)cc1)c1nc(-c2ccc(F)cc2)c2cnccn12	12%	35µM*	3%	14
CN1CCCC2(C1)CN(Cc1cccnc1)c1ccc(C(=O)NCC3CCCCC3)cc12 (configuration not stated)	u	i	-6%[87.6 µM]	4
O=C(Cn1c(=O)oc2ccccc21)NCC1Cn2cccc2CN1Cc1ccccc1 (configuration not stated)	0%	x	0%	-1
Cc1nn2c(c1-c1ccccc1C(C)C)N(C(=O)c1cc3ccccc3n1C)CCC2	u	i	35µM*	6
COC[C@@H]1CN(c2ncccn2)C[C@H]1C(=O)N1CCc2ccccc21	11%	u	-18%	7
CC(=O)c1cc(-c2ccc(F)cc2)n(CC(=O)NC(C)c2ccccc2)c1C (configuration not stated)	-20%	i	3%	10
CC(=O)c1ccc(N2CCN(S(=O)(=O)c3ccc4c(c3)CC(C)N4C(=O)C3CCC3)CC2)cc1 (configuration not stated)	-2%	i	-11%	31
COc1ccc(NC(=O)C2(C)CCCc3cnc(N(C)C)nc32)cn1 (configuration not stated)	-18%[87.6 µM]	35µM*	-25%[87.6 µM]	6
COCCC(=O)N1CCNc2cnc(Nc3cccc(C(F)(F)F)c3)nc2C1	27%[87.6 µM]	u	-3%[87.6 µM]	-10
Cc1cnn(CC(=O)N2CCC3(CC2)CN(c2ncccn2)CC3CO)c1 (configuration not stated)	-19%	35µM*	-2%	4
COC[C@H]1C[C@@H](NC(=O)Nc2cccnc2)[C@H](O)[C@@H]1O	11%[87.6 µM]	i	-1%[87.6 µM]	7
CCOc1ccc(/C=C(\C#N)C(=O)Nc2sc3c(c2C(=O)OC)CCC3)cc1OC	-12%	i	-3%	12
COc1cccc(C(=O)N[C@H]2[C@H](O)[C@H](O)C[C@@H]2c2ccc(N3CCOCC3)nc2)c1	24%[87.6 µM]	35µM*	4%[87.6 µM]	-6
CC[C@@H](Nc1ncnc2c1CN(C1CCNCC1)C(=O)CN2C)c1ccccc1	-4%	u	2%	-2
COc1cc(F)ccc1-c1cc2c(nc1OC)nc(CC1CC1)n2C	6%[87.6 µM]	35µM*	-15%[87.6 µM]	16
Cc1ccc2nc(SCc3nc(-c4ccc(Cl)cc4)no3)[nH]c2c1	22µM*	i	-9%	30
COc1ccc(CCc2nc3nccc(-c4ccc(OC)c(OC)c4)n3n2)cc1	16%	28µM*	2%	4
SMILES	SNCA expr inh	KDM5B inh	HEK293 viab	IP6K1 inh
Cc1oc(-c2ccc(Cl)cc2)nc1Cn1c(=O)cc(C)c2c(C)nn(-c3cccc(F)c3)c21	8%	i	-5%	25
CCc1noc(-c2ccn3c(CNC(=O)CCCc4ccccc4)nnc3c2)n1	-6%	7.1µM*	10%	37
COCC(=O)N[C@H]1CO[C@H]2[C@@H]1OC[C@@H]2Nc1nccc(-c2cccc(C#N)c2)n1	2%[87.6 µM]	u	2%[87.6 µM]	-11
CC(=O)N1CCCc2cc(S(=O)(=O)N3CCC(C(=O)NCc4ccccc4)CC3)ccc21	64%	i	3%	-8
O=C(NCCN1CCOCC1)c1noc(-c2ccccc2F)n1	13%	i	10%	-10
COc1ccc(CNC(=O)c2cc3c(N4CCSCC4)nc(C)cn3n2)cc1	30%	u	-5%	6
Cc1cccc(-n2c(=O)c3ccccc3n(Cc3ccccc3C#N)c2=O)c1	5%	i	u	-4
Cc1ccc(C(=O)N(CCCN)C(c2oc3cc(Cl)ccc3c(=O)c2Cc2ccccc2)C(C)C)cc1 (configuration not stated)	x	x	30µM*	-1
Cc1nc(-c2ccc(OC3CCN(C(=O)CCc4nc5ccccc5[nH]4)C3)cc2)no1 (configuration not stated)	-29%	i	-15%	-4
COc1cccc(-c2cc(-c3ccccc3)nc3c(C)noc23)c1	-10%[87.6 µM]	32µM*	19%[87.6 µM]	-6
C=CC(C)(O)CC/C=C(\C)C(=O)OC1C(O)C(CO)OC(OC(=O)C23CCC(C)(C)CC2C2=CCC4C5(C)CCC(OC6OC(COC7OCC(OC(C)=O)C(O)C7OC7OC(COC(C)=O)C(O)C(O)C7O)C(O)C(O)C6O)C(C)(C)C5CCC4(C)C2(C)C(O)C3O)C1OC1OCC(OC2OCC(O)C(OC3OCC(O)C(O)C3O)C2O)C(O)C1O (configuration not stated)	x	x	-36%[5.56 µM]	4
NCC1Cn2cccc2CN1Cc1ccccc1 (configuration not stated)	22%	16µM*	-1%	-4
CN1Cc2ccc(NCc3ccccc3)nc2C(C)(C(=O)Nc2ccccc2)C1 (configuration not stated)	u	28µM*	u	20
O=C(COc1ccc(F)cc1)NCC(=O)N1CCN(c2ccccn2)CC1	-13%	25µM*	-5%	-4
O=C(NCc1cccnc1)c1nc(-c2ccccc2)cc2[nH]ccc12	-12%[87.6 µM]	35µM*	-5%[87.6 µM]	-8
COc1ccc(-c2ccc(C(=O)N3Cc4[nH]cnc4CC3C(=O)O)o2)cc1 (configuration not stated)	19%	28µM*	9%	-5
O=C(O)CCCC(=O)N[C@H]1CO[C@H]2[C@@H]1OC[C@@H]2Nc1nccc(-c2ccc3c(c2)OCO3)n1	u	28µM*	0%	0
CN1Cc2cccn2CC1CNC(=O)Cc1ccccc1 (configuration not stated)	-18%	18µM*	3%	-8
COc1ccc(-c2nc(-c3nnn4c3COC(c3ccc(C)cc3)C4)no2)c(OC)c1 (configuration not stated)	14%	20µM*	-2%	2
N#CC1CCN(C(=O)C2CCc3nnc(-c4ccc(Cl)cc4Cl)n32)CC1 (configuration not stated)	7%	i	0%	7
CCOc1ccc(-c2cc3c(=O)n(CCNC(=O)c4ccccc4)ccn3n2)cc1	41%	i	-2%	-2

Compound activity (PubChem)
